Measured values reported in PubChem BioAssay AID602449 (Sanford-Burnham Center for Chemical Genomics, 2012).
The campaign covered roughly 360,000 compounds. About 5,000 (1.4%) were called active.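 How the source made its calls: active means inhibition of 50% or more, scaled per plate between neutral and stimulator controls; inactive means the rest.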 This excerpt belongs to a sample that is enriched for actives.

Assay: mitochondrial permeability transition pore inhibitors, primary screen, biochemical, isolated mouse mitochondria, absorbance (AID 602449);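 further: 0% = DMSO wells given calcium and 100% = 1 mM EGTA wells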
Settings: Ca2+ swelling absorbance, 30 min, at 10 µM, hits give high values

| SMILES | inhibition |
| --- | --- |
| Cn1c(O)c(C=Nc2ccc3c(c2)CCC3)c(=O)n(C)c1=O | -1.3% (inactive) |
| Cc1cccc(-n2c(O)c(C=NC34CN5CN(CN(C5)C3)C4)c(=O)[nH]c2=O)c1 | 2.5% (inactive) |
| O=C(CCCn1c(=O)[nH]c2cc(Cl)ccc2c1=O)N1CCC2(CC1)OCCO2 | 1.1% (inactive) |
| CCCCC(=O)N/N=C/c1c(O)n(CC)c(=S)n(CC)c1=O | 58% (active) |
| COc1ccc2c(c1)[C@]13CCCCC1C(C2)N(C)CC3 (stereo not given in full) | -3% (inactive) |
| O=c1c2ccccc2nc(-c2ccc(Cl)cc2Cl)n1-c1ccncc1 | 0.3% (inactive) |
| Cc1ccnc(-n2c(C)cc(/C=C3\C(=O)NC(=S)N(C)C3=O)c2C)c1 | 6.4% (inactive) |
| c1ccc(C2NCc3ccccc3-n3cccc32)cc1 (stereo not given) | 0.4% (inactive) |
| Cc1ccc(C2CN(C)CC2C(=O)c2ccc(F)cc2)cc1 (stereo not given) | -0.4% (inactive) |
| C=CCn1c(O)c(/C=N/N2CCOCC2)c(=O)[nH]c1=S | -1.7% (inactive) |
| CCN(CC)CCOC(=O)c1cc2cc(COC)ccc2o1 | -3.6% (inactive) |
| C[C@H]1CN([C@@H](C)CO)C(=O)CCCn2nncc2CO[C@H]1CN(C)C(=O)Oc1ccccc1 | 0.9% (inactive) |
| CCCCCCCCCCCCn1ccc(=N)cc1 | 68.6% (active) |
| O=C1/C(=C\c2ccc3c(c2)OCO3)N2CCC1CC2 | -0.8% (inactive) |
| CCN(CC)C(=O)c1ccc(NC(=O)c2sccc2-c2ccccc2)cc1 | 0.3% (inactive) |
| COc1ccc(-c2nc(CS(=O)CC(=O)N3CCC4(CC3)OCCO4)c(C)o2)cc1 (stereo not given) | 1% (inactive) |
| O=C1C2CCN(CC2)C1(CO)CO | -0.5% (inactive) |
| O=C(NCC1=C(c2ccc3ccccc3c2)C[C@@H]2CC[C@H]1N2Cc1ccco1)c1cccs1 | -1.7% (inactive) |

| SMILES | inhibition |
| --- | --- |
| CCOc1ccc(C2SCC(=O)Nc3c2c(C)nn3C2CCOC(C)(C)C2)cc1 (stereo not given) | 0.4% (inactive) |
| O=Cc1cn(Cc2ccc(F)cc2Cl)c2ccccc12 | 60.7% (active) |
| COc1c(O)ccc2c1-c1c3c(cc4c1C(C2)N(C)CC4)OCO3 (stereo not given) | -0.5% (inactive) |
| CCOc1cccc(=NC2CCCCC2)c2c(C)[nH]c(C)c12 | 62.7% (active) |
| Cc1ccsc1C(=O)C1CCCN(Cc2ccc(O)cc2)C1 (stereo not given) | 0.1% (inactive) |
| COc1ccc(C2NCc3ccc4c(c3-n3cccc32)OCO4)cc1OC (stereo not given) | 68% (active) |
| O=C(Nc1cccc2ccccc12)N1CCC2(CC1)OCCO2 | 0.6% (inactive) |
| CC(=O)NCC1=C(c2ccc3ccccc3c2)C[C@@H]2CC[C@H]1N2Cc1ccco1 | -0.6% (inactive) |
| CC(Cc1ccccc1)NCCC(c1ccccc1)c1ccccc1 (stereo not given) | 104% (active) |
| Cn1c(O)c(C=NCCCC(=O)O)c(=O)n(C)c1=O | 1.1% (inactive) |
| CCCCCCN=C(CC)c1c(O)n(CCCC)c(=O)[nH]c1=O | 79.8% (active) |
| CCC(=NCCCO)c1c(O)n(-c2ccc(OC)cc2)c(=O)[nH]c1=O | 2.3% (inactive) |
| CCCCC(=O)N/N=C/c1c(O)n(CCC2=CCCCC2)c(=O)[nH]c1=O | -4.5% (inactive) |
| O=C(CN1CCCCC1)Nc1ccc(Br)cc1C(=O)c1ccccc1Cl | 1.1% (inactive) |
| CSc1ccc(C(=O)C2CCCN(Cc3ccn[nH]3)C2)cc1 (stereo not given) | 1.7% (inactive) |
| CCCCn1c(O)c(C(CC)=NCc2ccco2)c(=O)[nH]c1=O | -0.1% (inactive) |
| CC(=CCOc1ccc2ccc(=O)oc2c1)C1=CC(=O)C(C)(C)O1 | 1.5% (inactive) |
